An excerpt weighted towards active compounds, which were near 17% of everything screened.
DT40 TDP1 CPT = qHTS for Inhibitors of human tyrosyl-DNA phosphodiesterase 1 (TDP1): qHTS in cells in presence of CPT; chicken DT40 Tdp1-/-;hTDP1 cells + 20 nM CPT, ATP luminescence, 48 h; Potency, µM (doses to about 46.2 µM), for the others: top-dose activity change, negative = growth inhibition, most hits filed as inhibitors; actives 12% (n = 420,000); AID 686979, 2013; also: % is scaled to controls: 0 for no effect and ±100 for the full control effect; nearly all actives have a fitted effect of over 55% in size
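Cell growth measured by CellTiter-Glo luminescence after a minimum 48 h, 37 C compound exposure with 20 nM CPT in Tdp1-knockout DT40 cells stably expressing hTDP1, seeded 400/well; qHTS titration format.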
HT1080 IDH1KD tx = qHTS for induction of synthetic lethality in tumor cells producing 2HG: qHTS for the HT-1080-IDH1KD cell line | Potency, µM (series often up to 46.1 µM), for the others: at the highest dose activity, negative = toxicity, hits mostly cytotoxic | HT-1080 IDH1 knockdown viability, ATP luminescence, 48 h | actives 2% (n = 360,000);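 also: 0% = DMSO wells and -100% = cell-free medium wells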
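% activity derives from luminescence (CellTiter-Glo), normalised to DMSO and no-cell wells. HT-1080-IDH1KD cells, 750/well, had 48 h compound exposure at 37 °C.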
HT1080-NT tox = qHTS for induction of synthetic lethality in tumor cells producing 2HG: qHTS for the HT-1080-NT fibrosarcoma cell line. HT-1080-NT fibrosarcoma viability, CellTiter-Glo ATP luminescence, 48 h. Potency, µM (top dose mostly 46.1 µM), without a hit: at the highest dose activity, negative = less viability, actives largely listed as cytotoxic. actives 1.6% (n = 360,000);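 also: NT is the 2HG producing partner of a matched IDH1 knockdown line; 0% = DMSO-treated cells and -100% = media-only wells without cells; nearly all actives have a fitted effect of over 55% in size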
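Viability by CellTiter-Glo luminescence after 48 h compound exposure at 37C of HT-1080-NT cells (750/well, RPMI, 5% FBS). % activity scaled between DMSO wells and medium-only wells, then curve-fitted and categorized by curve class.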
HepG2 tox = qHTS for Inhibitors of TGF-b: Cytotox Counterscreen; HepG2 CAGA-GFP viability, ATP luminescence, 18 h; actives 0.76% (n = 410,000); Potency, µM (series often up to 46.1 µM), inactives show top-dose activity change, negative = cytotoxicity, hits mostly cytotoxic
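HepG2 CAGA-GFP cells (1000/well, DMEM with 1% FBS) received compound, then TGF-beta at 500 pg/mL final, and were incubated 18 hours at 37 degrees C. Viability was read by CellTiter-Glo luminescence. Media-only wells were set as complete cell-killing and DMSO as no toxicity.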
DT40 TDP1 no CPT = qHTS for Inhibitors of human tyrosyl-DNA phosphodiesterase 1 (TDP1): qHTS in cells in absence of CPT. Potency, µM (series often up to 46.2 µM), for the others: top-dose activity change, negative = growth inhibition, hits mostly inhibitors. DT40 Tdp1-/- hTDP1 cells, no CPT, ATP luminescence, 48 h. actives 15% (n = 420,000); also: % is scaled to controls: 0 for no effect and ±100 for the full control effect; nearly all actives have a fitted effect of over 55% in size
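Cells were dispensed at 400 per well, compounds added by pin tool, plates incubated ≥48 hr at 37 °C, then CellTiter-Glo added for 30 min at room temperature before luminescence reading. Line: DT40 Tdp1-/- complemented with hTDP1; camptothecin omitted.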
TGFb SMAD3 inh = qHTS for Inhibitors of TGF-b; actives 1.2% (n = 410,000); Potency, µM (top dose mostly 46.1 µM), for the others: at the highest dose activity, negative = inhibition, usual class: inhibitors; HepG2 CAGA-GFP TGF-b/SMAD3 reporter, GFP fluorescence, 18 h; TGF-beta stimulated, 500 pg/mL final; AID 588855, 2011; also: % is scaled to controls: 0 for no effect and ±100 for the full control effect; nearly all actives have a fitted effect of over 65% in size
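Using HEPG2 CAGA-GFP reporter cells at 1000 cells/well, we pinned test compounds, stimulated with recombinant TGF-beta (500 pg/mL final) and measured total well GFP after 18 h.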
An asterisk follows results filed as active. Calls follow the shape of the dose curve; as a rule, active = well fitted curve in the direction sought with a large enough effect; inconclusive = small, poorly fitted or top-dose-only effect, or another doubt; inactive = no such curve, though single readings can be large; an effect the other way counts as inactive or inconclusive. Potency is read from the fitted curve at half-maximal effect.

How did Fc1ccc(-c2nc3c4ccccc4ccn3c2Cc2ccccc2)cc1 do in these assays?
DT40 TDP1 CPT: -13%; HT1080 IDH1KD tx: -2%; HT1080-NT tox: 4%; HepG2 tox: -35%; DT40 TDP1 no CPT: inconclusive; TGFb SMAD3 inh: -1%

How did Cc1ccc(C(=O)N2CCCCC2)cc1NC(=O)c1nsc2ccccc12 do in these assays?
DT40 TDP1 CPT: inconclusive; HepG2 tox: -37%; DT40 TDP1 no CPT: inconclusive; TGFb SMAD3 inh: inconclusive

How did Cc1ccn2c(NCc3ccccc3)c(-c3cccc(SC4CCCCC4)c3)nc2c1 do in these assays?
DT40 TDP1 CPT: 23µM*; HT1080 IDH1KD tx: inconclusive; HT1080-NT tox: inconclusive; HepG2 tox: -53%; DT40 TDP1 no CPT: inconclusive; TGFb SMAD3 inh: 13µM*

What do the screens show for `O=C(c1ccc(F)cc1)N1CCC(c2nc3ccccc3s2)CC1`?
DT40 TDP1 CPT: -30%; HepG2 tox: -20%; DT40 TDP1 no CPT: inconclusive; TGFb SMAD3 inh: inconclusive

How did Cc1nnnn1/C(=C\c1ccccc1)C(=O)OCC(=O)Nc1cccc(S(=O)(=O)N(C)C)c1 do in these assays?
DT40 TDP1 CPT: 10µM*; HT1080 IDH1KD tx: inconclusive; HT1080-NT tox: inconclusive; HepG2 tox: -105%; DT40 TDP1 no CPT: 7.3µM*; TGFb SMAD3 inh: inconclusive

How did COc1cc(/C=C2\C(=O)ON=C2c2ccccc2)cc(Br)c1O do in these assays?
DT40 TDP1 CPT: 6.5µM*; HT1080 IDH1KD tx: inconclusive; HT1080-NT tox: 16µM*; HepG2 tox: -57%; DT40 TDP1 no CPT: 10µM*; TGFb SMAD3 inh: inconclusive

What do the screens show for `CN1CCN(C(=S)c2cn(CCOc3ccccc3)c3ccccc23)CC1`?
DT40 TDP1 CPT: -1%; HT1080 IDH1KD tx: 1%; HT1080-NT tox: 4%; HepG2 tox: -1%; DT40 TDP1 no CPT: 8%; TGFb SMAD3 inh: -17%

What do the screens show for `O=C1C=C(c2cccc3c2sc2ccccc23)C[C@@H](c2ccc(Cl)cc2)C1`?
DT40 TDP1 CPT: inconclusive; HT1080 IDH1KD tx: -5%; HT1080-NT tox: -10%; HepG2 tox: -5%; DT40 TDP1 no CPT: inconclusive; TGFb SMAD3 inh: 1%

How did CCOC(=O)C1=Nc2ccccc2C1=[N+]=[N-] do in these assays?
DT40 TDP1 CPT: 4.6µM*; HT1080 IDH1KD tx: inconclusive; HT1080-NT tox: -25%; HepG2 tox: 4%; DT40 TDP1 no CPT: 7.3µM*; TGFb SMAD3 inh: inconclusive

What do the screens show for `Cc1c(C(=O)Nc2ccc(-c3nc4cc(Cl)ccc4o3)cc2)oc2ccccc12`?
DT40 TDP1 CPT: 15%; HepG2 tox: -23%; DT40 TDP1 no CPT: -11%; TGFb SMAD3 inh: 6%

How did COc1ccc(/C=C2\CCc3ccccc3C2=O)cc1OC do in these assays?
DT40 TDP1 CPT: inconclusive; HT1080 IDH1KD tx: 0%; HT1080-NT tox: 2%; HepG2 tox: 9%; DT40 TDP1 no CPT: inconclusive; TGFb SMAD3 inh: inconclusive

How did COc1ccc2c(c1)C1(Nc3ccccc3-c3nc4ccccc4n31)C(=O)N2 (stereo unspecified) do in these assays?
DT40 TDP1 CPT: -27%; HT1080 IDH1KD tx: -2%; HT1080-NT tox: -8%; HepG2 tox: -13%; DT40 TDP1 no CPT: -13%; TGFb SMAD3 inh: inconclusive

High-throughput results deposited in PubChem by National Center for Advancing Translational Sciences (NCATS).
